Compound activity from PubChem BioAssay.
Compounds with a hit are over-represented: about 21% of the library has one in this group of screens.
Pf growth 48h – P. falciparum growth inhibition at 48 hours (one generation) | actives 5.9% (n = 310,000) | AID 504832 | P. falciparum luciferase growth in erythrocytes, 48 h | Potency, µM (doses to about 28.7 µM), without a hit: at the highest dose activity change, negative = inhibition, most hits filed as inhibitors; active = well fitted inhibition curve with a large enough effect; inconclusive = small, poorly fitted or top-dose-only effect, or another doubt; inactive = no such curve, though single readings can be large or run the other way; also: potency is read from the fitted curve at half-maximal effect; % is scaled to controls: 0 for no effect and ±100 for the full control effect
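Erythrocytes infected with P. falciparum carrying an integrated firefly luciferase reporter (2% hematocrit, 0.1% parasitemia final) were exposed to compounds in RPMI 1640 with 0.5% Albumax at 37 C, 5% CO2. Growth inhibition was scored as reduced luminescence.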
SARS PLpro yeast – blocks SARS-CoV papain-like protease in a yeast assay | S. cerevisiae expressing SARS-CoV PLpro, growth rescue | Potency, µM (top dose mostly 32.9 µM), for the others: at the top dose activity, positive = growth rescue, most hits filed as activators | actives 0.19% (n = 330,000); also: potency is read from the fitted curve at half-maximal effect; 0% is about no effect; nearly all actives have a fitted effect of over 55% in size
Shiga inhibitor – Shiga toxin inhibition; Vero cells, Shiga toxin protein synthesis inhibition reporter; actives 9.2% (n = 290,000); inhibition, % at 38.7 µM; in the data active = inhibition mostly above about 28%, no sharp cut-off; inactive = mostly below about 43%; also: 0% is about no effect
NS1 inh – blocks influenza NS1 protein function. actives 0.4% (n = 270,000). Potency, µM (doses to about 46.1 µM), for inactives: at the top dose activity, positive = more growth; also: potency is read from the fitted curve at half-maximal effect; actives are rising curves; nearly all actives have a fitted effect of over 50% in size
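OD600 was taken as the measure of yeast growth restored by compound in an NS1-expressing S. cerevisiae strain. Cells had been washed out of glucose medium and diluted 1:100 into galactose -URA medium, pH 6.0.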
Pf growth 96h – P. falciparum growth inhibition at 96 hour, primary screen for plastid delayed-death inhibitors. P. falciparum luciferase reporter growth, 96 h. Potency, µM (series often up to 28.7 µM), for the others: at the highest dose activity change, negative = inhibition, most hits filed as inhibitors. actives 6.9% (n = 320,000); active = well fitted inhibition curve with a large enough effect; inconclusive = small, poorly fitted or top-dose-only effect, or another doubt; inactive = no such curve, though single readings can be large or run the other way; also: potency is read from the fitted curve at half-maximal effect; % is scaled to controls: 0 for no effect and ±100 for the full control effect
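P. falciparum expressing integrated firefly luciferase, in erythrocytes at 2% hematocrit, 0.05% parasitemia, incubated with compounds 96 h at 37 C, 5% CO2. Growth inhibition read as loss of luminescence; two-generation exposure targets delayed-death apicoplast inhibitors.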
CHX counter – counter-screen for Shiga toxin inhibitors: cycloheximide protein synthesis inhibition; cell reporter, cycloheximide protein synthesis inhibition counterscreen; max response, %; actives 12% (n = 300,000); AID 2314; in the data active = max response mostly above about 13%, no sharp cut-off; inactive = mostly below about 14%; also: read at 38.3 µM for the half of the compounds with a filed dose; 0% is about no effect
* hit, by the source's call; i = inactive; ? = inconclusive; . = no result shown; [ ] = remark or other dose. Unless noted, calls follow the shape of the full dose curve.

SMILES	Pf growth 48h	SARS PLpro yeast	Shiga inhibitor	NS1 inh	Pf growth 96h	CHX counter
COc1ccc(C(=O)NCCCN2CCOCC2)cc1S(=O)(=O)N1CCCc2ccccc21	?	-5%	-4	.	?	-5
CCOc1ccc(NC(=S)N(CCc2c(C)[nH]c3ccc(C)cc23)Cc2cccnc2)cc1	?	-8%	-3	10%	3.7µM*	-3
COC(=O)[C@@]12CCCCN1[C@H](c1ccc(-c3cc(C(C)=O)cs3)cc1)[C@H]1C(=O)N(C)C(=O)[C@H]12	?	-2%	.	.	2%	.
CCCC(C(=O)NC1CCCC1)N(Cc1ccc2c(c1)OCO2)C(=O)c1snc(C(N)=O)c1N (stereo not drawn)	.	16%	-9	8%	9.3µM*	-2
COc1ccc(OC)c(-c2cc(C(=O)Nc3c(C)nn(Cc4ccccc4)c3C)no2)c1	13µM*	1%	-16	11%	?	-2
Cc1ccsc1/C=N/n1cnc2sc(C)c(C)c2c1=O	48%	1%	32	-111%	25%	16*
O=C(CCC(=O)c1ccc(-c2ccccc2)cc1)Nc1cccnc1	-13%	2%	58	5%	-2%	9
CCOC(=O)C1CCCN(C(=O)C(=O)c2cn(CC(=O)N3CCOCC3)c3ccccc23)C1 (stereo not drawn)	0%	6%	-10	-1%	-5%	-1
Cc1[nH]c2ccc(F)cc2c1CCN(Cc1cccnc1)C(=S)Nc1ccc(F)cc1	4.1µM*	-1%	-1	.	7.4µM*	5
COc1ccc(NC(=O)c2cc(Br)ccc2Cl)c([N+](=O)[O-])c1	-7%[5.75 µM]	0%	-1	.	1%	1
O=C(COc1ccccc1)Nc1cc(S(=O)(=O)N2CCOCC2)ccc1N1CCCC1	?	3%	.	.	?	.
COc1ccc(C(CNC(=O)c2cc3ccccc3cc2O)N2CCOCC2)cc1 (stereo not drawn)	9.3µM*	2%	.	.	10µM*	.
Cc1cccc(C(=O)N2c3ccccc3C(=O)OC2c2ccc3c(c2)OCO3)c1 (stereo not drawn)	-9%	-2%	27	-41%	34%	21*
Cc1ccc(-c2c(C(=O)N/N=C/C3CCCCC3)nnn2-c2nonc2N)cc1	?	6%	-1	14%	?	-5
CN1CCc2cc(O)c(O)cc2C1Cc1ccc(O)c(O)c1 (stereo not drawn)	.	.	-17	.	.	-6
CN1CCN(CC(=O)Nc2cc(S(=O)(=O)N3CCOCC3)ccc2Cl)CC1	9%	0%	.	.	11%	.
Cc1ccc(C(=O)OCC(=O)N2CCOCC2)cc1	145%	0%	50*	-16%	111%	27*
Cc1oc2cc(O)cc(C)c2c(=O)c1-c1cnn(-c2ccccc2)c1	13µM*	-25%	23	-8%	-1%	8
CCOC(=O)C1CCN(c2c(NC3CCCCCCC3)c(=O)c2=O)CC1	-6%	-21%	8	-2%	?	-1
CCC(=O)NC(=S)Nc1ccc(NC(=O)c2ccc(OC)cc2)cc1	5%	32%	-11	1%	?	-2
c1cc2c(cc1-c1csc(NNC3=NCCCCC3)n1)OCCO2	?	-7%	55*	.	?	37*
CN(C)S(=O)(=O)c1ccc(NC(=O)c2ccccn2)cc1	148%	-1%	112*	-4%	-3%	34*
N=c1n(CCN2CCCCC2)c2ccccc2n1CC(=O)c1cccs1	12µM*	-1%	-11	3%	10µM*	-3
COc1ccc(-c2cc(C)nc3c(-c4ccccc4)cnn23)cc1	13%	0%	90*	5%	19%	41*
CCOC(=O)c1c(C)[nH]c(C)c1S(=O)(=O)N(C)CC(=O)Nc1ccccc1OC	10µM*	-3%	4	-9%	?	0
CCCCCC(=O)Nc1cccc(C2=NOC3(C2)C[C@H](C(N)=O)N(C(=O)c2ccccc2)C3)c1 (stereo partly drawn)	?	-4%	-5	6%	?	-3
NC(=O)/C(=C/c1ccco1)NC(=O)/C=C/c1ccccc1	-3%	3%	-4	8%	?	2
COC(=O)c1ccc(NC(=O)CCc2nnc3ccc(N4CCC5(CC4)OCCO5)nn23)cc1	-19%	1%	-7	-6%	-10%	-3
